For some of these results: Results with a measured potency or affinity are listed apart. Activity calls are given as the source filed them.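 Rule for the calls, unless noted: active = calcium signal rise above buffer-control mean plus 5 SD in both duplicates, and also a hit in the primary screen; inactive = the rest.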

Experiment [1] relates to TRPC4 beta (transient receptor potential cation channel C4), mouse. In words: TRPC4 cation channel opening, retest – cell-based, Fluo4 calcium, HEK293 TRPC4beta/mu-opioid, duplicates, 10 µM, confirmation (AID 2426;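 active = fluorescence ratio normalized to control raised more than 50% in primary screen plus both repeat runs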). To be noted: Fluo4 calcium fluorescence, at 10 µM; hits give high values.
Experiment [2] relates to transient receptor potential cation channel C4 beta (TRPC4), mouse. Briefly: TRPC4 cation channel opening, second retest – cell-based, second round, Fluo4, HEK293 TRPC4beta/mu-opioid, 1 µM, confirmation (AID 2461;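 active = primary screen active and over 50% activation in each of two duplicate runs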). To be noted: Fluo4 calcium fluorescence, at 1 µM; hits give high values.
Experiment [3] deals with TRPC4 (transient receptor potential cation channel C4 beta), mouse. In words: potentiation of DAMGO EC20 TRPC4 response – cell-based, second round, Fluo-4, HEK293 TRPC4beta/mu-opioid, 1 µM, confirmation (AID 2554;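 active = primary screen hit whose fluorescence ratio, in both repeats, exceeds the weak agonist control mean by 3 SD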). To be noted: DAMGO EC20, Fluo-4 calcium flux, at 1 µM; hits give high values.
The subject of experiment [4] is TRPC4 beta (transient receptor potential cation channel C4), mouse. In words: potentiation of DAMGO EC20 TRPC4 response – cell-based, Fluo-4, HEK293 TRPC4beta/mu-opioid, confirmation (AID 2555;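 active = primary screen hit whose calcium fluorescence ratio, in both repeats, exceeds the weak agonist control mean by 3 SD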). To be noted: DAMGO EC20, Fluo-4 calcium flux, at 10 µM; hits give high values. (In general: Calcium assays in cells follow changes in intracellular calcium, usually with a dye or a luminescent sensor.)

For experiment [5], the target named is Short transient receptor potential channel 4 (Mus musculus) (UniProt Q9QUQ5). Briefly: blockers of DAMGO-evoked TRPC4 calcium flux – cell-based, Fluo4, HEK293 TRPC4beta/mu-opioid, confirmation (AID 2636;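 active = calcium signal cut by more than 3 SD below the full-agonist control yet still positive, in both repeats and the earlier primary screen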). As to conditions: at 10 µM; hits give high values.
Experiment [6] shares this target. In words: blockers of DAMGO-evoked TRPC4 calcium flux – cell-based, second round, Fluo4, HEK293 TRPC4beta/mu-opioid, 1 µM, confirmation (AID 2637;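 active = calcium signal ratio cut to more than 3 SD under the fully stimulated control mean yet still positive, in both repeats and the primary screen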). To be noted: at 1 µM; hits give high values.
For experiment [7] the target is unchanged. Briefly: calcium entry via TRPC4 opening agents – cell-based, HEK293 TRPC4/mu-opioid, Fluo-4 calcium, dose response (AID 434937;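 active = primary screen activator hit with a dose response curve and TRPC4 channel activation at any tested dose; inactive = no activation, no dose response, or not a primary hit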).
Experiment [8] has the same target. Briefly: block of DAMGO-driven TRPC4 calcium entry – cell-based, HEK293 TRPC4/mu-opioid, Fluo-4 calcium, dose response (AID 434942;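 active = primary screen inhibitor hit that blocks the TRPC4 channel at some tested dose, yielding a dose curve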).
For experiment [9], the target named is Short transient receptor potential channel 6 (Mus musculus) (UniProt Q61143). In words: TRPC6 blockade by TRPC4 inhibitor hits – cell-based, HEK293, membrane potential dye, duplicate, selectivity assay for TRPC4 inhibitor project, confirmation (AID 434948;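 active = active in primary screen and both duplicates, each dropping signal beyond three positive-control SD with fluorescence still positive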). To be noted: HEK293 TRPC6, membrane potential dye fluorescence, at 10 µM, stimulated with maximal-effect acetylcholine; hits give high values.

For experiment [10] the target is unchanged. In words: TRPC6 opening by TRPC4 activator hits – cell-based, HEK293, membrane potential dye, duplicate, selectivity assay for TRPC4 activator project, confirmation (AID 434950;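 active = membrane potential signal rise above negative control mean plus 3 SD in both duplicates, also active in the earlier TRPC4 screen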). To be noted: HEK293 TRPC6, membrane potential fluorescence, at 10 µM; activation: hits give high values; outcome: activation.
Experiment [11] shares this target. In words: positive modulators of mouse TRPC6 channel – HEK293 cells, membrane potential dye, duplicate, selectivity assay for TRPC4 potentiator project, confirmation (AID 434952;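 active = compound raising the membrane signal above positive-control mean plus 3 SD in both repeats, and a primary screen hit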). To be noted: HEK293 TRPC6, membrane potential dye fluorescence, at 10 µM, maximal acetylcholine added after compound; hits give high values.
Experiment [12] has as its target Short transient receptor potential channel 4 (Mus musculus) (UniProt Q9QUQ5). Briefly: calcium flux activators in TRPC4/5HT1a cells, counter-screen for TRPC4 activator project, cell-based, second counter screen, HEK293 TRPC4/5HT1a, Fluo-4 (AID 434977). As to conditions: Fluo-4 calcium flux, at 10 µM; hits give high values.
A short description of experiment [13]: serotonin-gated TRPC4 signal block – cell-based, second counter screen, HEK293 TRPC4/5HT1a, Fluo-4, counter-screen for TRPC4 inhibitor project, confirmation (AID 434978;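 active = primary screen active whose calcium signal fell more than 3 SD beyond the full-serotonin control mean in both duplicate plates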;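 for outcome: serotonin given first at submaximal then at maximal dose after compound preincubation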). To be noted: Fluo-4 calcium flux, at 10 µM, serotonin added to trigger calcium flux; hits give high values. For orientation: Counterscreens check selectivity or assay interference.
For experiment [14], the system named is TRPC4 (mouse), co-expressed with 5HT1a in HEK293. In words: enhancement of serotonin-evoked TRPC4 response – cell-based, second counter screen, HEK293 TRPC4/5HT1a, Fluo-4, counter-screen for TRPC4 potentiator project, confirmation (AID 434979;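 active = signal rise over 3 SD above mean of control wells given weak agonist, in both repeats and first screen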). As to conditions: Fluo-4 calcium flux, at 10 µM, serotonin added at its EC20 dose; hits give high values.
The nature of experiment [15]: nonspecific calcium rise without TRPC4 – cell-based, HEK293 mu-opioid receptor line, counter-screen for TRPC4 activator project, confirmation (AID 449723;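 active = hit in primary screen, with calcium signal over 5 SD above buffer well mean in both duplicates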;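 note: counter screen cells carry the mu-opioid receptor alone and lack TRPC4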). As to conditions: HEK293 mu-opioid cells, Fluo-4 calcium fluorescence, at 10 µM; hits give high values.
A short description of experiment [16]: nonspecific potentiation of DAMGO calcium response – cell-based, HEK293 mu-opioid receptor line, counter-screen for TRPC4 allosteric potentiator project, confirmation (AID 449724;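 active = calcium signal rise more than 3 SD above the low-dose agonist control mean, in both duplicate plates and the primary screen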). As to conditions: HEK293 mu-opioid receptor cells, Fluo-4 calcium flux, at 10 µM, compound added before EC20 DAMGO stimulus; hits give high values.
For experiment [17], the target named is Short transient receptor potential channel 4 (Mus musculus) (UniProt Q9QUQ5). Briefly: potentiation of DAMGO-evoked TRPC4 calcium signal – cell-based, HEK293 TRPC4/mu-opioid, Fluo-4 calcium, EC20 DAMGO, dose response (AID 434941;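 active = earlier screen potentiator hit that boosts the TRPC4 ion channel at some dose, with a dose response; inactive = no potentiation, no dose response, or not a prior hit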;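 note: calcium entry triggered by an EC20 dose of DAMGO at the co-expressed mu-opioid receptor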).
Experiment [18] is described as follows: nonspecific flux increase, KCNQ1-free cells – parental CHO cells, counter-screen for KCNQ1 potentiator project (AID 493006;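 active = duplicate-averaged activation above buffer control mean plus 5 SD of those controls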;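 for activation: fluorescence ratio of max minus min over baseline after K+ and Tl+ depolarization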). As to conditions: parental CHO-K1 cells, FluxOR thallium flux, at 10 µM; hits give high values.
In experiment [19] the target is Potassium voltage-gated channel subfamily KQT member 1 (Homo sapiens) (UniProt P51787). In words: enhancement of KCNQ1 channel thallium flux – FluxOR thallium flux, CHO cells, duplicates, confirmation (AID 493007;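 active = potentiation averaged over duplicate wells exceeding buffer-only control mean by more than 3 SD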;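 note: 0% = buffer-only wells and 100% = R-L3 activator control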). To be noted: KCNQ1 cell line, FluxOR thallium flux fluorescence, at 10 µM; hits give high values, % of reference activator effect, buffer zero.
Experiment [20] addresses Potassium voltage-gated channel subfamily KQT member 2 (Rattus norvegicus) (UniProt O88943). Briefly: KCNQ2 thallium flux enhancement – KCNQ2-CHO-K1 cells, selectivity assay for KCNQ1 potentiator project (AID 493009;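 active = mean duplicate potentiation above the buffer control mean plus 5 SD of buffer wells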;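 note: assay conditions were tuned for KCNQ1 rather than KCNQ2 modulators; signal is max minus min fluorescence divided by baseline after thallium stimulus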). As to conditions: FluxOR thallium flux fluorescence, at 10 µM; hits give high values, scaled: buffer 0, activator control 100.

Sequence of Short transient receptor potential channel 4 (Mus musculus) (Q9QUQ5 whole entry, looked up): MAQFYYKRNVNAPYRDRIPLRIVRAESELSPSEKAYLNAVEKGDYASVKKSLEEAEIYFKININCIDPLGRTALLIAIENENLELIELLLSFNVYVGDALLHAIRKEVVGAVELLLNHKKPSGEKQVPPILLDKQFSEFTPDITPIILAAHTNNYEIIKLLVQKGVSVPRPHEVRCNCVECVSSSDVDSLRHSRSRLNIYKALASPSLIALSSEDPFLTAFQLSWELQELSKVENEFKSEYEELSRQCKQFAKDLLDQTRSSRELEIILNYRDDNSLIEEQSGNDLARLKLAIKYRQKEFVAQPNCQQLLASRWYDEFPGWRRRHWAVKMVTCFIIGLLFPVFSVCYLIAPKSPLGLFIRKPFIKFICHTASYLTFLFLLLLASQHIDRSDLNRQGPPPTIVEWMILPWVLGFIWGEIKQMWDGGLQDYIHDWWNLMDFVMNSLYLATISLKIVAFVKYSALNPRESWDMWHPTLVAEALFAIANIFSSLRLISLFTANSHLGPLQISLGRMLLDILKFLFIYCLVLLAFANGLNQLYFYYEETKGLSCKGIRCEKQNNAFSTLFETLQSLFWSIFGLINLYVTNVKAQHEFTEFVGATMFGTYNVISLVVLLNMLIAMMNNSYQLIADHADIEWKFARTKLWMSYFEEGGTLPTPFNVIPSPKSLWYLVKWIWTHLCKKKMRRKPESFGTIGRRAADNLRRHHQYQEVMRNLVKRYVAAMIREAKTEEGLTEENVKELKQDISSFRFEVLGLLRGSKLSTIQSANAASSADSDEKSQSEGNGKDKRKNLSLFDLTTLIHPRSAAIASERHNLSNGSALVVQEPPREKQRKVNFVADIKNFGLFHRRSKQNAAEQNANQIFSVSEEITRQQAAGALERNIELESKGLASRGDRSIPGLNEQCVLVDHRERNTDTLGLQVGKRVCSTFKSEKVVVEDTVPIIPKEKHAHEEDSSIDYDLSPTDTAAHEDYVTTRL
Sequence of Potassium voltage-gated channel subfamily KQT member 1 (Homo sapiens) (P51787 whole entry, looked up): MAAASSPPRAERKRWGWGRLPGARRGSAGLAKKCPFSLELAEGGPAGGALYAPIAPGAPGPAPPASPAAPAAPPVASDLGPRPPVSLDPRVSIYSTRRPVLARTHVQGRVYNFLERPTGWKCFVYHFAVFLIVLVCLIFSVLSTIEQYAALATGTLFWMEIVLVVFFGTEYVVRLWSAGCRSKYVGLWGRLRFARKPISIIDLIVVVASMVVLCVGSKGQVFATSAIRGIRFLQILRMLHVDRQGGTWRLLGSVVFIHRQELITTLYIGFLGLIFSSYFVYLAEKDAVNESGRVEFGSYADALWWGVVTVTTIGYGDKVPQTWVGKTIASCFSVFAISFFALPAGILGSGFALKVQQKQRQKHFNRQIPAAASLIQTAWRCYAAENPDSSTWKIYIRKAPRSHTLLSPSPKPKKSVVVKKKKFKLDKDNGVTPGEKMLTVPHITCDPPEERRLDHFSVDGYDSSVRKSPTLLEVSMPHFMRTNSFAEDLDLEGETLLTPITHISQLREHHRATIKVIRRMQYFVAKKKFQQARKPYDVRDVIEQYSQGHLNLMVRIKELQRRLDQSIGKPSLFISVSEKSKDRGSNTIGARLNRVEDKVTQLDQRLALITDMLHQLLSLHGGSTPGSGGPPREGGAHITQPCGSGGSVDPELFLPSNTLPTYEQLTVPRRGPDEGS
Sequence of Potassium voltage-gated channel subfamily KQT member 2 (Rattus norvegicus) (O88943 whole entry, looked up): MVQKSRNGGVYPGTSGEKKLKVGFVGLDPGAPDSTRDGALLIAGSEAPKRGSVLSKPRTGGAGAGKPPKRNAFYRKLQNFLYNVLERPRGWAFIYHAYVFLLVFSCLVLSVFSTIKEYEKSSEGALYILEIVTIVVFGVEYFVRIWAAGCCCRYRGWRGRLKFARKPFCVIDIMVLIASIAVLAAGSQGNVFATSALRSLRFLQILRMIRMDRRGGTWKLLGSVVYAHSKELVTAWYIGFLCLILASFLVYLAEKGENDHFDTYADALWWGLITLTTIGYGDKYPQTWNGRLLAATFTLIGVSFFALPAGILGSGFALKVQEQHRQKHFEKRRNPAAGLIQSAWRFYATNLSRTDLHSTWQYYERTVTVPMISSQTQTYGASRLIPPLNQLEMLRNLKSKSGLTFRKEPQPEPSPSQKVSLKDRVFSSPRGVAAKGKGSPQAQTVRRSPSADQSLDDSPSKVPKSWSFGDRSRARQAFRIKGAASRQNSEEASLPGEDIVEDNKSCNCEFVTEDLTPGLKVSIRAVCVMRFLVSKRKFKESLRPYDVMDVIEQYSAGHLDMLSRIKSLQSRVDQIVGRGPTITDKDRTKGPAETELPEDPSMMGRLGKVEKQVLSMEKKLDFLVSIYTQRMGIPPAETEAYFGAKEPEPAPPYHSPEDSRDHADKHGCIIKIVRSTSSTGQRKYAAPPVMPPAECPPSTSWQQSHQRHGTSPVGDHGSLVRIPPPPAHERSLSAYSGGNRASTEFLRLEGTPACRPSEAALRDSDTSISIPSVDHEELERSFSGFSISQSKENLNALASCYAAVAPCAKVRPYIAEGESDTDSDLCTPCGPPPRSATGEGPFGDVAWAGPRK
Sequence of Short transient receptor potential channel 6 (Mus musculus) (Q61143 whole entry, looked up): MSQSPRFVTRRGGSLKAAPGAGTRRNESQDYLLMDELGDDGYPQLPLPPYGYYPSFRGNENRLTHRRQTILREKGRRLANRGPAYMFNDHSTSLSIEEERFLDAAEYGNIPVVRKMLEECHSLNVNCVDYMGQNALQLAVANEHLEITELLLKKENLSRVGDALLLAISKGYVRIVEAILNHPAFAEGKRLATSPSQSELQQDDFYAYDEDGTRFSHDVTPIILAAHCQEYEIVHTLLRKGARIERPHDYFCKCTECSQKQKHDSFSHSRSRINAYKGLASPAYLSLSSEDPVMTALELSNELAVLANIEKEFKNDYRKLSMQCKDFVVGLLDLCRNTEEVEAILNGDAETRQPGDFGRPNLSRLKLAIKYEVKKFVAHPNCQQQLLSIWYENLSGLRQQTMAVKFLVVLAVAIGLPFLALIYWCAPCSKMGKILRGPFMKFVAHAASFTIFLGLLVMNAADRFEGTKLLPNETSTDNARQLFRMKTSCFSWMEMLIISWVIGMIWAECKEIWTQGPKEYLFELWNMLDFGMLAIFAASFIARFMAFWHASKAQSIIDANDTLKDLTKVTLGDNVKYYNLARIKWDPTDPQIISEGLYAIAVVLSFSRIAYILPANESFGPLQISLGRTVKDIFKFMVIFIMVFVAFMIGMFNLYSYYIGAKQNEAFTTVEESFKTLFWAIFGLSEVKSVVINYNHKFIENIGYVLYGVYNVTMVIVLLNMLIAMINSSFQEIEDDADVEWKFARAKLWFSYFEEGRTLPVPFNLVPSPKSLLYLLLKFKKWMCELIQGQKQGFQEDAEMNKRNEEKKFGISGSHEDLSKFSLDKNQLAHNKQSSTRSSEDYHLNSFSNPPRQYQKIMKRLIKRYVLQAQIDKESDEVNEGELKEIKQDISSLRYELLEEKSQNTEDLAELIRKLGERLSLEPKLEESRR

Turning to `CC(C)c1c(O)nc(SCCN(C)C)[nH]c1=O`, the result in experiment [1], in [2], in experiment [5], in experiment [6], in experiment [7] and in experiment [8] was inactive. Moreover, the compound was classed as inactive in experiment [9], in [10], in experiment [11], in experiment [12], in experiment [13] and in [15]. In [16], the outcome was inactive. The potentiation in [3] was 13% (active); in experiment [4] it was 27% (active); in experiment [14], 57.7% (active).
`Oc1c(Br)cc(Br)cc1C=Nc1ccc2[nH]ncc2c1`: the result in experiment [1], in experiment [2], in [3], in [4], in [6] and in experiment [7] was inactive. Moreover, the outcome in experiment [17], in [9], in experiment [10], in [11], in experiment [12] and in experiment [14] was inactive. Besides, the outcome in experiment [15], in experiment [16] and in experiment [20] was inactive. The inhibition in experiment [5] was 68% (active); in experiment [13], 30.1% (active). Besides, the activation in [18] was 184% (active). Moreover, the potentiation in experiment [19] was 41.5% (active).
In the case of `CC1=C(C(=O)NCc2ccccc2)C(c2cc(Br)cc(Br)c2OC(C)C)NC(=O)N1` (stereo unspecified), the outcome in experiment [1], in experiment [2], in experiment [3], in experiment [5], in [6] and in experiment [7] was inactive. Further, the result in experiment [8], in experiment [9], in experiment [10], in experiment [11], in [12] and in experiment [13] was inactive. The result in experiment [15] and in [16] was inactive. In addition, the potentiation was 28% (active) in [4] and 11.7% (active) in [14].
In the case of `CC(C1CC2CCC1C2)n1c(-c2cccs2)n[nH]c1=S` (stereo unspecified), the result in [1], in experiment [2], in experiment [3], in experiment [4], in experiment [6] and in experiment [7] was inactive. Moreover, the result in experiment [17], in experiment [9], in [10], in [11], in experiment [12] and in [14] was inactive. The outcome in [15], in experiment [16] and in experiment [18] was inactive. Also, the inhibition in experiment [5] was 54% (active); in experiment [13], 34% (active). Moreover, the potentiation is 48% (active) in experiment [19] and 148% (active) in [20].
Take `COc1ccc(Cl)cc1C(=O)NCCN(C)C`: the outcome in experiment [1], in experiment [2], in experiment [3], in experiment [4], in [5] and in experiment [6] was inactive. Further, the result in [7], in [8], in experiment [9], in experiment [10], in experiment [11] and in experiment [12] was inactive. The outcome in [13], in experiment [15] and in [16] was inactive. Also, the potentiation in experiment [14] is 13.6% (active).
Take `CCCCN(C)CCNC(=O)c1cc2c(-c3cccc(OC)c3)nn(C)c2s1`: the result in experiment [1], in experiment [2], in experiment [3], in [4], in experiment [5] and in experiment [6] was inactive. In addition, the outcome in experiment [7], in experiment [8], in [9], in experiment [10], in [11] and in [12] was inactive. The result in [13], in [15] and in experiment [16] was inactive. In addition, in experiment [14], the potentiation was 39.5% (active).
Regarding `S=c1[nH]nc(-c2cc3c(s2)-c2ccccc2CC3)o1`, the result in [1], in experiment [2], in experiment [3], in experiment [4], in experiment [6] and in experiment [7] was inactive. The outcome in experiment [17], in experiment [9], in experiment [10], in experiment [11], in experiment [12] and in [14] was inactive. For the same compound, the outcome in experiment [15] and in experiment [16] was inactive. In addition, the inhibition is 97% (active) in [5] and 32.1% (active) in experiment [13]. In experiment [18], the activation is 810% (active). Moreover, the values for the potentiation in [19] and in experiment [20] were 241% (active) and 809% (active), respectively.

The inhibition is the relative decrease from the control value, in per cent.

Source of the values: PubChem BioAssay.
